Hit rate of the full screen: of about 38,000 compounds, about 1,200 (3.2%) showed an effect of 50% or more. The median lay at about -58%. Many of the other results were omitted from the sample, so strong results are more common in it than they were.
Each molecule was assayed on Plasmodium falciparum (assay: Calibr Malaria Delayed Death Assay SOP). Details: concentration 4.99e-06 (unit not given; other assays of the set use mol/L).
Assay type: functional, organism-based
Set-up: scale not given: in the data most compounds retested in dose-response had high values

| Compound | Percent Effect |
| --- | --- |
| CC(C)(C)n1cc(C2=CCN(CCNC(N)=O)CC2)cn1 | -173.3% |
| O=C1CCCN1c1cccc(CNCc2cc(F)ccc2F)c1 | -68.04% |
| CCn1nnc2c1C(COCCN(C)C)CN(Cc1ccco1)C2.O=C(O)C(F)(F)F.O=C(O)C(F)(F)F (configuration not stated) | -73.97% |
| CCN1CCN(c2ccc(F)cc2C(C)NCc2ccncc2)CC1 (configuration not stated) | 71.8% |
| COC(=O)c1ccc2c(-c3ccnc(N[C@@H](C)CO)n3)c[nH]c2c1 | -32.75% |
| N#Cc1c(N)nc2c(c1-c1c[nH]nc1C1CCCCC1)CNCC2 | 6.508% |
| COc1ccc(OC)c(-n2nnnc2SCC2CCCN(C)C2)c1 (configuration not stated) | 41.34% |
| FC1(F)CCN(Cc2ccccn2)CC12CCN(c1cnccn1)C2.O=C(O)C(F)(F)F.O=C(O)C(F)(F)F.O=C(O)C(F)(F)F (configuration not stated) | 16.91% |
| CC(C)c1nccn1C1CCCN(C(=O)CCCc2ccccn2)C1 (configuration not stated) | -134.4% |
| CCC(=O)N1CCc2onc(CNS(C)(=O)=O)c2C1 | -110.9% |
| CNC(=O)[C@@H]1CC[C@@H]2[C@@H](CCN2Cc2cn(C)c3ccccc23)O1.O=C(O)C(F)(F)F | -13.73% |
| O=C(C[C@@H]1COC[C@H]2CN(Cc3cccnc3)C[C@@H]12)N1CCOCC1.O=C(O)C(F)(F)F.O=C(O)C(F)(F)F | -46.72% |
| CN(C)CCN1CCN(Cc2cccs2)Cc2cccnc21.O=C(O)C(F)(F)F.O=C(O)C(F)(F)F.O=C(O)C(F)(F)F | 77.04% |
| COc1ccc2c(c1)C(NCCc1c(C)noc1C)CCCO2 (configuration not stated) | 29.88% |
| Cc1cc2nc(-c3ccccc3)cc(NCC3CCCOC3)n2n1 (configuration not stated) | 20.07% |
| Cc1cccc(CN2CCC3(CCCN(Cc4cnn(C)c4)C3)C2)n1.O=C(O)C(F)(F)F.O=C(O)C(F)(F)F (configuration not stated) | -27.4% |
| N#Cc1c(CN2CCCC2Cn2cccn2)cn2ccccc12 (configuration not stated) | -64.03% |
| O=C(O)C(F)(F)F.O=C(O)C(F)(F)F.c1cncc(N2CCCC3(CCN(CCN4CCCC4)CC3)C2)c1 | 91.95% |
| c1cncc(NCCNC2CCSCC2)c1 | -16.36% |
| CC(C)n1ccnc1CN1CCOC(CCc2ccccc2)C1 (configuration not stated) | 7.997% |
| CCCN(CCC)C(=O)c1cnn(C)c1C | -133.3% |
| Cc1nccn1Cc1nnc(C2CCCN(Cc3ccncc3)C2)n1C (configuration not stated) | -18.97% |
| Cc1nnc([C@@H]2CC[C@@H]3[C@@H](CCN3C3CCC3)O2)o1 | -20.01% |
| CCc1nc(CN2CCCN(Cc3noc(C4CC4)n3)CC2)cs1 | -72.76% |
| CCN1CCC(CNc2nccc(C)n2)(N(C)C)CC1 | -52.36% |

| Compound | Percent Effect |
| --- | --- |
| Cc1ccc(CN2CC[C@H]3OCC[C@@]3(C(=O)N3CCCO3)C2)o1.O=C(O)C(F)(F)F | -80.01% |
| CC(C)c1nn(C)c(Cl)c1CNCC(=O)N1CCN(C)CC1.Cl | -109.8% |
| CS(=O)(=O)CC(=O)N1C[C@H]2CCC[C@@]2(COCc2ccncc2)C1.O=C(O)C(F)(F)F | -43.79% |
| CN1CCC(N(C)C[C@H]2CC[C@@H](Cc3cccc(O)c3)O2)CC1 | 56.23% |
| CC1CCN(C(=O)C2CCN(c3ccc(Cl)cc3C#N)CC2)CC1 | 59.54% |
| CN(C)S(=O)(=O)N1CCCC(c2cccc(Cc3ccccc3F)n2)C1 (configuration not stated) | -73.25% |
| O=C(c1ccc(-c2ccoc2)nc1)N1CCCN(C2CCCCC2)CC1 | -100.8% |
| CCS(=O)(=O)N1Cc2ncn(CC3CC3)c2C(COCC2CC2)C1.O=C(O)C(F)(F)F (configuration not stated) | -83.39% |
| Cc1ccc(-n2ncc(C(=O)N(C)C3CCN(C)CC3)c2N)cc1C | -13.94% |
| Fc1cccc(Cl)c1CNCCCOc1ccccn1 | 9.624% |
| CCCc1nc(N2CCCC(C)C2)c2c(n1)c(C)nn2CC (configuration not stated) | -54.34% |
| CCN1CC2(CCC1=O)CCN(Cc1cscn1)CC2 | -71.85% |
| Cn1c2c(c(=O)n1C)CN(C(=O)c1cnccn1)CCC2 | -106.6% |
| O=C(O)C(F)(F)F.O=C(O)C(F)(F)F.O=C(O)C(F)(F)F.c1cnn(C[C@@H]2C[C@@H]3CN(CC4CC4)CC[C@@H]3N2c2nccs2)c1 | 89.5% |
| COc1cc(N2C[C@H]3CCC[C@@H](CN4CCOCC4)[C@H]3C2)ncn1.O=C(O)C(F)(F)F | -88.21% |
| CCN1CCn2c(-c3cccc(F)c3)cnc2C12CCN(C(C)=O)CC2.O=C(O)C(F)(F)F | -93.41% |
| CCC(=O)N1CC[C@H]2[C@H](C[C@@H](Cn3cccn3)N2c2nccs2)C1.O=C(O)C(F)(F)F.O=C(O)C(F)(F)F | -17.69% |
| COc1ccc(-c2cc(CNc3ncnc4c3CCNCC4)no2)cc1 | 13.56% |
| CC(NCCN1CCC(N(C)C)CC1)c1ccc(Cl)s1 (configuration not stated) | 74.67% |
| CC(C)Cc1cc(-c2cc(-c3ccc[nH]3)nc(N)c2C#N)n[nH]1 | 60.25% |
| CN(CCCOc1ccccc1)S(=O)(=O)c1cnn(C)c1 | -2.544% |
| CCOc1cccc(NC(=O)c2cc[nH]n2)n1 | -28.36% |
| COc1ccc(OCCN(C)CCCn2cnc3c(N)ncnc32)cc1 | -97.62% |
| Cn1nccc1-c1cnc2n1CCC21CCN(C(=O)C2(C)CC2)CC1 | -43.4% |
| COCC(=O)N1CCC2(COCc3cnc(NCc4ccco4)nc32)C1 (configuration not stated) | -70.56% |

| Compound | Percent Effect |
| --- | --- |
| CNC(=O)N(C)CC1(c2ccc(Br)cc2)CC1 | -138.2% |
| C1CCC(c2nc3c(c(N4CCN5CCCC5C4)n2)CCNCC3)C1 (configuration not stated) | 77.28% |
| CC(C)C(=O)N1CCCC2(CCCN2CC2CCCC2)C1.O=C(O)C(F)(F)F (configuration not stated) | 59.96% |
| CC1c2ncc(CN3CCN(C)CC3)n2CCN1Cc1cnn(C)c1.O=C(O)C(F)(F)F.O=C(O)C(F)(F)F.O=C(O)C(F)(F)F (configuration not stated) | -76% |
| O[C@@H]1CN(CC2=Cc3cc(Cl)ccc3OC2)CC[C@H]1N1CCCCCC1 | -10.35% |
| COc1ccc(-c2cnc(NC(C)=O)[nH]2)cc1 | -138% |
| CNc1cc(C)nc(-c2cc(NC)nc3[nH]ccc23)n1 | 49.01% |
| CC(C)Nc1ncnc2c1CCN(C(=O)CC1CCCC1)CC2 | -30.46% |
| c1cncc(CN2CCCC3(COCCN(c4cncnc4)C3)C2)c1 (configuration not stated) | -38.46% |
| COCCNc1cc(C)nn2cnnc12 | -138.9% |
| CC(=O)NCCNC(=O)C(c1ccccc1C)N(C)C (configuration not stated) | -142.6% |
| Cc1cccc(CNC2CCCc3c2cnn3C)c1.Cl (configuration not stated) | -40.76% |
| CO[C@H]1CC[C@H]2[C@H]1OCCN2Cc1ccc(F)cc1.O=C(O)C(F)(F)F | -88.16% |
| COc1ccc2c(ccn2CCC(=O)Nc2ccc(C(N)=O)cc2)c1 | -55.48% |
| CCC1(CNC(=O)NC(c2nnc3n2CCC3)C(C)C)CCC1 (configuration not stated) | -142% |
| CCCc1nc2c(c(C)c(C)n2Cc2cccnc2)c(N)c1CC | 64.11% |
| CC(C)n1ncc2c1NC(=O)CC21C(=O)Nc2c(Cl)cc(Br)cc21 (configuration not stated) | -58.13% |
| Cc1cc(C(=O)N2CCn3cc(CN4CCCC4)nc3C2)no1 | -104.3% |
| Fc1ccc(-n2cccn2)c(CN2CCCCC2CCn2ccnc2)c1 (configuration not stated) | 3.883% |
| CC(C)Cc1nc(OCC(=O)O)c(C#N)c2c1CCCC2 | -37.32% |
| O=C(NCCc1cnccn1)c1cccc(S(=O)(=O)NC2CCOC2)c1 (configuration not stated) | -80.94% |
| COc1cccc(CN2CC(O)CN(C(=O)C(C)(C)C)CC2=O)c1OC (configuration not stated) | -124% |
| N#CC1COCCN1C(=O)c1ccc2[nH]cnc2c1 (configuration not stated) | -106.6% |
| COc1ccc(-n2ccc(C(=O)NCCN3CCCCC3C)n2)cc1 (configuration not stated) | -78.7% |
| Cc1ccc(CNC(=O)C2=NOC3(CCCNC3)C2)cc1 (configuration not stated) | -11.58% |

| Compound | Percent Effect |
| --- | --- |
| CCc1cc2c(N3CCCC(c4ccn[nH]4)C3)ncnc2s1 (configuration not stated) | 10.63% |
| CCn1cc(CN2CCCC(c3[nH]ncc3-c3ccc(C)cc3)C2)cn1 (configuration not stated) | 60.35% |
| CC(C)(C)OC(=O)N1CCCc2ccc(NCc3ccon3)cc21 | -36.28% |
| CCc1cccc(N2CCC(NC(=O)CCNC(N)=O)CC2)c1 | -70% |
| O=C(O)C(F)(F)F.O=c1cccnn1CC1CN(CC2CCCC2)Cc2nccn2C1 (configuration not stated) | -25.12% |
| Cc1cc(N(Cc2ccccc2F)C2CC2)n2nc(C(F)(F)F)nc2n1 | -0.7756% |
| Cn1cc(NS(=O)(=O)CC2CCCCO2)cn1 (configuration not stated) | -113.3% |
| Fc1ccc(Oc2ccc(CNCC3CNc4ccnn4C3)cn2)cc1 (configuration not stated) | -107.9% |
| Cc1ccc(N2CC[C@H]3CO[C@H](CN(C)Cc4ccco4)[C@H]3C2)nn1.O=C(O)C(F)(F)F.O=C(O)C(F)(F)F | -41.04% |
| Cc1ccc(CNC(CN2CCN(C)CC2)c2ccccc2)cc1C (configuration not stated) | -112.6% |
| CCN(CC1CN(Cc2c(C)noc2C)CCO1)c1cccnn1 (configuration not stated) | -53.53% |
| COc1ccc(C[C@H]2CN(C(=O)c3cscn3)CC[C@@H]2OC)cc1 | -91.5% |
| CCC(CO)N(C/C(C)=C/c1ccco1)Cc1ccco1 (configuration not stated) | -44.13% |
| CC1=C(CCN2C[C@H](O)[C@@H](N3CCOCC3)C2)C(C)(C)CCC1 | 77.23% |
| N#CCCN(CCC#N)Cc1ccc(Br)c2cccnc12 | -154.3% |
| COc1cccc([C@@H]2CCN(Cc3cccc(C)n3)C[C@H]2O)c1 | -31.33% |
| Oc1ccc2oc3c(c2c1CN1CCOCC1)CCCC3 | 15.46% |
| Cn1cnc(S(=O)(=O)N2CCN(Cc3ccco3)CC2)c1Cl | -15.28% |
| Cc1n[nH]cc1CNC1(Cc2ccc(Br)cc2)CCCCC1 | 36.65% |
| Cc1cccc2c1ccn2CC(=O)NC[C@@H]1CCCN2CCCC[C@H]12 | 70.06% |
| Cn1cc(CNCCc2cccnc2)c(-c2cccnc2)n1 | -43.46% |
| Cc1nccc(CN2CC[C@H](Oc3cccc(F)c3)[C@@](C)(O)C2)n1 | -32.63% |

— ChEMBL document CHEMBL3988442, “University of Dundee, Small-Polar-MMV Screening Library” (2021)
